Compound activity (PubChem BioAssay)
The list is not random: actives were taken first. Their share in the collection is about 12%.
VP16 counter: counter-screen for ROR gamma inhibitors: Gal4-VP16 reporter. Drosophila S2 Gal4-VP16 UAS-luciferase, luminescence, 20 h. Potency, µM (top dose mostly 53.6 µM), without a hit: at the highest dose activity, negative = inhibition, actives largely listed as inhibitors. 310,000 compounds, 3.5% hits;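 further: Gal4-VP16 expression switched on by copper sulfate through the metallothionein promoter; nearly all actives have a fitted effect of over 50% in size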
RORg inh: inhibitors of mouse ROR gamma transcriptional activity; Drosophila S2 Gal4-RORgamma UAS-luciferase reporter, 20 h; Potency, µM (doses to about 53.6 µM), for inactives: at the top dose activity change, negative = inhibition, actives largely listed as inhibitors; 310,000 compounds, 5.4% hits; further: nearly all actives have a fitted effect of over 60% in size
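A Gal4/UAS one-hybrid system in insect cells: metallothionein-promoter Gal4–ROR gamma fusion plus Photinus luciferase reporter. Copper sulfate 700 uM final, 20 hr ambient incubation, luminescent detection after 10 min with reagent.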
PLK1 PBD block: inhibitors of human PLK1 polo-box domain binding; P53350; Plk1 PBD binding of FITC phosphopeptide, fluorescence polarization; Potency, µM, without a hit: max response, negative = inhibition, hits mostly inhibitors; 360,000 compounds, 2.8% hits; further: series mostly up to about 57 µM; nearly all actives have a fitted effect of over 65% in size
Sfp PPTase inh: Sfp phosphopantetheinyl transferase inhibition | Potency, µM, for inactives: largest response in the series, negative = inhibition, actives largely listed as inhibitors | AID 1490 | Biochemical Sfp PPTase activity, qHTS | Q9F4F7 | 310,000 compounds, 3.5% hits;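 further: the enzyme is Sfp with the accession as filed and its product quenches rhodamine fluorescence; 0% = enzyme reaction without inhibitor and -100% = no enzyme wells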
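Sfp 15 nM + cpd, 15 min RT; start w/ rhodamine-CoA 5 uM, BHQ-2-YbbR 12.5 uM (final); 50 mM Hepes pH 7.6, 10 mM MgCl2, 0.01% NP-40, 0.01% BSA; read 525/598 nm at 0 and 30 min.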
ALDH1A1 block: ALDH1A1 (human) enzyme inhibition; AID 1030; Potency, µM (titrated, usually from 75.3 µM), inactives show top-dose activity, negative = inhibition, hits mostly inhibitors; Purified ALDH1A1, NADH fluorescence, propionaldehyde substrate; 220,000 compounds, 7.3% hits; active means well fitted inhibition curve with a large enough effect, not every such curve was filed as active; inconclusive means small, poorly fitted or top-dose-only effect, or another doubt; inactive means no such curve, though single readings can be large or run the other way;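 further: plate controls were no enzyme wells and a reference inhibitor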
Target sequence (P00352 whole entry, looked up): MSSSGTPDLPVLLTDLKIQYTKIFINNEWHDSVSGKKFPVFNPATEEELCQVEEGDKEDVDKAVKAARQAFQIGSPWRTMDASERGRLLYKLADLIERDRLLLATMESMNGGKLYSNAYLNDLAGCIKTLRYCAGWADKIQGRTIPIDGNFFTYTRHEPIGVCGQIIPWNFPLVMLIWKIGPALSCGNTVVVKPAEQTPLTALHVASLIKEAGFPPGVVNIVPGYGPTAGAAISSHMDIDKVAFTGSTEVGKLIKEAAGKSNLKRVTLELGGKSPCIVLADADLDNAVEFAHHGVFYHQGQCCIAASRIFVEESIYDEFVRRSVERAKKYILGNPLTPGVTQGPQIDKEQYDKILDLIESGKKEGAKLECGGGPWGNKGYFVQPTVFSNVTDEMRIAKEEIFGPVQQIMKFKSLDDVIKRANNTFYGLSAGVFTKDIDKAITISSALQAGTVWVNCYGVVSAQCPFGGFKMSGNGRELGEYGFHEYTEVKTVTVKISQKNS
An asterisk follows results filed as active; ? = inconclusive; . = no result given; ! = not confirmed by another sample; [ ] = remark or other dose. Unless noted, the call rests on the fitted dose curve; in most records, active means well fitted curve in the direction sought with a large enough effect; inconclusive means small, poorly fitted or top-dose-only effect, or another doubt; inactive means no such curve, though single readings can be large; an effect the other way counts as inactive or inconclusive. Unless noted, on the % scale 0 is the no-effect control and ±100 the full control effect; potency means the concentration at half of the fitted maximal effect.

SMILES	VP16 counter	RORg inh	PLK1 PBD block	Sfp PPTase inh	ALDH1A1 block
CC(=O)Nc1ccc(S(=O)(=O)N[C@@H](C)C(=O)OCC(=O)c2ccc(C)cc2)cc1	.	.	0%	.	.
CCOc1ccc(C(=O)N/N=C/c2ccccc2[N+](=O)[O-])cc1	?	-33%	-2%	-3%	-16%
Cn1cccc1Cc1nnc(SCC(=O)Nc2ccc3c(c2)OCO3)n1CCc1ccccc1	-2%	42%	?	0%	?
O=C(NCc1cccs1)c1ccc(-c2ccc(F)c(F)c2)c2ccoc12	.	.	-6%	.	.
CCOc1ccc(-n2c(C)cc(/C=C3/C(=N)N4C(=NC3=O)SN=C4S(C)(=O)=O)c2C)cc1	-5%	26%	19µM*	-25%	18µM*
CC(=O)OC1CCC23CC1(C)CCC2C(C)(C)CC3OC(C)=O (stereo not given)	-10%	-24%	.	4%	6%
Cc1cc(C)cc(NC(=S)N(C)C)c1	-21%	10µM*	5%	2%	7%
Brc1ccc2nc3c(n2c1)CCCC3	?	13µM*	-9%	3%	2%
O=C(c1ccncc1)N1CCC2(CCCN(c3ccncc3)C2)CC1	-17%	0%	.	11%	16%
O=C(c1ccccc1)N1CCN(Cc2cccc(Oc3ccccc3)c2)CC1	0%	?	24µM*	-14%	?
COc1ccc(-n2c(=S)[nH]c3cc(C(=O)NCc4ccccc4)ccc3c2=O)c(OC)c1	?	20µM*	1%	30%	.
O=C(CN1C(=O)/C(=C2/SC(=S)N(CCS(=O)(=O)O)C2=O)c2ccccc21)Nc1cccc(Br)c1	.	.	27µM*	.	.
O=C(c1ccc(N2CCCC2)c([N+](=O)[O-])c1)N1CCN(S(=O)(=O)c2ccc(Cl)cc2)CC1	.	.	3%	.	.
O=C(Nc1ccc(N2CCOCC2)cc1)c1csc([C@@H]2C[C@H](O)[C@@H](CO)O2)n1	.	.	2%	.	.
N#Cc1c(-c2ccccc2)cc(-c2ccccc2)nc1SCC(=O)NCC(=O)O	4%	3%	24µM*	20µM*	?
S=C(NCCc1ccccc1)N1CCN(Cc2ccccc2)CC1	23%	9%[10 µM]	-4%	?	7.9µM*
CCC(=O)Nc1cc(=O)[nH]c2ncnn12	0%	3%	-6%	9%	-10%
O=C(NCCCN1CCOCC1)c1cccc(S(=O)(=O)N2CCc3ccccc32)c1	.	.	9%	.	.
O=C(COc1ccc(S(=O)(=O)N2CCOCC2)cc1)N1CCOCC1	.	.	-14%	.	.
O=C(O)Cc1cc(Cl)ccc1O	.	.	.	.	5%[13.5 µM]
CCC(C)NCCOCCOc1ccc(Cl)c2ccccc12 (stereo not given)	-1%	9%	-2%	20µM*	?
O=C(Nc1ccc(F)cc1)/C(=C1/CCCCCN1)[N+](=O)[O-]	5%	1%	0%	7%	.
Cc1ccc(-n2sc3cc(F)ccc3c2=O)c(C)c1	.	.	3µM*	.	.
C/C=C/Cn1c(SCc2ccc(C)cc2)nc2c1c(=O)[nH]c(=O)n2C	-3%	24%	21µM*	-18%	?
COCCn1c(C)cc(C(=O)CSc2nc3ccccc3s2)c1C	5µM*	14µM*	-1%	-74%	5%
SMILES	VP16 counter	RORg inh	PLK1 PBD block	Sfp PPTase inh	ALDH1A1 block
CNC(=O)c1c(NC(=O)CCS(=O)(=O)c2ccc(F)cc2)sc(C)c1C	.	.	-11%	.	.
O=C(CSc1nc2ccccc2s1)c1sc2sc3ccccc3[n+]2c1O	.	.	.	.	-8%[13.5 µM]
CCCN1C(=O)C(O)(CC(=O)c2ccc3c(c2)OCCO3)c2ccccc21 (stereo not given)	4%	35%	-5%	-4%	7.1µM*
C/C(=N\NC(=O)Cc1cccn1C)c1ccc2ccccc2c1	7%	8%	-11%	-1%	?
CCCCCCCCCCCCCCCCCC(=O)NCCc1ccc(O)c(O)c1	7%	-1%	.	26%	-2%
O=C(COc1ccc(/C=C\[N+](=O)[O-])cc1)N1CCOCC1	1%	18%	?	40µM*	14µM*
COCCNC(=O)C(C)N1c2cccc3cccc(c23)S1(=O)=O (stereo not given)	2%	-12%	?	8%	?
COc1ccc(C2CC(=O)N3CN(c4ccc(C)c(Cl)c4)CSC3=C2C#N)cc1 (stereo not given)	13%	-19%	24µM*	2.8µM*	3.2µM*
Brc1cccc(Cn2c(-c3cncs3)nc3ccccc32)c1	8.9µM*	8.9µM*	-3%	-25%	-14%
CCCNC(=O)C1(C)CCCN(Cc2c3ccccc3nn2C)C1 (stereo not given)	.	.	-6%	.	.
CC(C)C(C)(C#N)NC(=O)CSc1nc2scc(-c3ccc(F)cc3)c2c(=O)n1Cc1ccccc1 (stereo not given)	?	18µM*	-10%	16%	?
O=C(c1ccccn1)N(Cc1ccco1)C1(C(=O)Nc2ccc(Br)cc2)CCCCC1	.	.	1%	.	.
Cc1c(Cl)cccc1NC(=S)NCc1ccco1	?	5µM*	-4%	-5%	.
O=S(=O)(c1ccc(Cl)cc1)c1nc(-c2ccco2)oc1N1CCOCC1	-6%	13%	-1%	-11%	.
CCC1=C2CC[C@H]3C(=O)N(CC)C(=O)[C@H]3[C@H]2[C@@]2(Cc3ccccc3)C(=O)N(CC3CC3)C(=O)N2C1=O	8%	-13%	.	17%	0%
COc1ccc(C(=O)N2CCCC(N3CCN(c4ccccc4OC)CC3)C2)c(OC)n1 (stereo not given)	3%	1%	5%	11%	.
Cc1ccc(S(=O)(=O)Oc2ccccc2/C=C2/SC(=O)NC2=O)cc1	4%	28%	-16%	7%	.
O=C(c1ccc2c3c(cccc13)CC2)N1CCOCC1	2%	10%	?	-72%	14µM*
C[C@H]1Cc2c(COc3ccccc3)nc3c(c2CO1)CN(C(=O)NCCc1c[nH]c2ccccc12)CC3	.	.	.	-11%	12%[13.5 µM]
COc1ccc(CSCCc2n[nH]c(=S)n2-c2ccccc2)cc1	-3%	12%	-15%	-29%	-3%
COc1ccc(NC(=O)c2ccc(-c3ccc([N+](=O)[O-])cc3)o2)cc1OC	-3%	32%	-3%	1%	-10%
O=C(CN1C(=O)CCC1=O)Nc1nc(-c2ccc3ccccc3c2)cs1	?	?	1%	8%	0%
CCNC(=S)N(Cc1ccccc1)Cc1nc2ccccc2c(=O)[nH]1	7.1µM*	6.3µM*	-7%	15%	?
O=C(O)c1ccccc1/C=N/NC(=S)NC1CCCCC1	-1%	-40%	-8%	20%	.
CC1C=CCC2C(=O)N(c3ccc(Cl)cc3O)C(=O)C12 (stereo not given)	-18%	15%	11µM*	3%	-1%
O=C(Nc1nc(N2C(=O)c3ccccc3C2=O)n(-c2ccccc2)n1)c1ccccc1	5%	-42%	-9%	0.89µM*	3%
CCc1ccc(C(C)NC(=O)C2CCCC2)cc1 (stereo not given)	-3%	-18%	-5%	8%	.
